Source: article PMC6212790, “How bacterial xenogeneic silencer rok distinguishes foreign from self DNA in its resident genome”
In all, about 33,000 sequences were measured (“e-score”: median about -0.037, highest 2% from about 0.34 on). The sample as a whole holds a higher share of the highest values than the screen did.

The sequences below were run against T1, GST-Rok (full length) (Bacillus subtilis subsp. subtilis str. …, UniProt O34857 1-191) (assay: protein binding microarray; Rok is a gene silencer of Bacillus subtilis; high values mean tight binding). Conditions: protein: recombinant; tags: GST (pTH5325, pDEST15-Magic modified); dsDNA, one strand shown.
T1 sequence: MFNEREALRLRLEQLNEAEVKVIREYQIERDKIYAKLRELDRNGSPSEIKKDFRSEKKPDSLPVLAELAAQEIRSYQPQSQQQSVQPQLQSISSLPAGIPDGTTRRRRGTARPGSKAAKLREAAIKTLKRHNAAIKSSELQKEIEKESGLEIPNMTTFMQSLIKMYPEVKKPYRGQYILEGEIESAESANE
How it was run: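 Every oligonucleotide joins a 25-mer constant primer to a 35-mer variable part drawn from a de Bruijn sequence of order 10, so each non-palindromic 8-mer appears at least 32 times and each palindromic 8-mer 16 times. The preference for every 8-mer is reported as a unitless, rank-based enrichment score (E-score). This score spans 0.5 for the most favored 8-mer to −0.5 for the most disfavored.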
For ATTCTAGC, the binding signal was 0.257 E-score. CGTCCTAA showed a binding signal of -0.0629 E-score. Sequence ACTATAGA has a binding signal of 0.174 E-score. AATCTTCG was tested, and the binding signal was 0.0665 E-score. ATACTCTC was tested, and the binding signal was -0.0829 E-score. For AGGCGCTA, the binding signal was -0.15 E-score. Work on ATAATCTA yielded a binding signal of 0.352 E-score. With TCGCACAA the binding signal was 0.0863 E-score. ATCGATAA showed a binding signal of 0.332 E-score. Sequence AAATATAT has a binding signal of 0.429 E-score. With ACGTCATA the binding signal was 0.128 E-score. For AATGACAA, the binding signal was 0.16 E-score. GACACGAC showed a binding signal of -0.0441 E-score. Work on ATTTATTC yielded a binding signal of 0.219 E-score. CATACTTC gave a binding signal of 0.191 E-score. AGTACAAA was tested, and the binding signal was 0.343 E-score. Sequence GTGACGGA has a binding signal of -0.136 E-score. GAGTTTCA showed a binding signal of -0.16 E-score. For TATCGATA, the binding signal was 0.376 E-score. GTTATTGA gave a binding signal of 0.0636 E-score. Sequence AGGGAATC has a binding signal of 0.0103 E-score. Work on CCTACTAA yielded a binding signal of -0.00507 E-score. In the case of AAGTTACA, the binding signal was 0.18 E-score. In the case of GGCAGCTA, the binding signal was -0.0821 E-score. With ACTAGACA the binding signal was 0.054 E-score. Work on CTTTAAAG yielded a binding signal of 0.0411 E-score. Sequence TAACTAAA has a binding signal of 0.151 E-score. CACAACCG gave a binding signal of 0.019 E-score. In the case of ACTAACTA, the binding signal was 0.348 E-score. With AGTAGTTG the binding signal was 0.388 E-score. AAATATTC showed a binding signal of 0.251 E-score. For CTAGTAGC, the binding signal was 0.251 E-score. With ACTGGTGG the binding signal was -0.172 E-score. Work on TAGTTTGA yielded a binding signal of 0.347 E-score. For CAGTATAA, the binding signal was 0.312 E-score. Sequence GGGTAGAA has a binding signal of 0.359 E-score. CCTATTAC showed a binding signal of 0.285 E-score. With CCTTTCTA the binding signal was 0.158 E-score. In the case of ATCTACTA, the binding signal was 0.446 E-score. In the case of CCGCACCA, the binding signal was -0.082 E-score. Work on ACAAGGAA yielded a binding signal of -0.0483 E-score. With ATACAATG the binding signal was 0.254 E-score. GCGCAGAA was tested, and the binding signal was -0.0702 E-score. CGGTGAAC showed a binding signal of 0.00962 E-score. Work on AATTTTCG yielded a binding signal of 0.139 E-score. CTATAGTC was tested, and the binding signal was 0.096 E-score. With ATTAGTTC the binding signal was 0.172 E-score. In the case of ATGTACAT, the binding signal was 0.409 E-score. CTAGAAAA gave a binding signal of 0.291 E-score. Work on AGGCAACG yielded a binding signal of -0.102 E-score. With GCATATGC the binding signal was 0.129 E-score. In the case of CGAATATA, the binding signal was 0.321 E-score. AGGTATGC gave a binding signal of 0.154 E-score. Sequence AACAACTA has a binding signal of 0.292 E-score. Sequence ATATACAG has a binding signal of 0.282 E-score. ACCTAGTA gave a binding signal of 0.292 E-score. GAATGTAC gave a binding signal of 0.303 E-score. TCCAGTCA showed a binding signal of -0.0213 E-score. CAGCTACA was tested, and the binding signal was 0.0906 E-score. CAGAACTA showed a binding signal of 0.301 E-score. In the case of CGTAGTAA, the binding signal was 0.198 E-score. CAGTAGTA was tested, and the binding signal was 0.343 E-score. For ATTACCTG, the binding signal was 0.126 E-score. AACTACAA gave a binding signal of 0.34 E-score. Work on CTTCCTTA yielded a binding signal of -0.172 E-score. Work on ATTTACTG yielded a binding signal of 0.287 E-score. ATTTTGAA gave a binding signal of 0.162 E-score. AGGCCTCA was tested, and the binding signal was -0.155 E-score. Sequence AGAAAGTC has a binding signal of 0.121 E-score. In the case of CGTCGCGC, the binding signal was 0.0557 E-score. ACAAAATA showed a binding signal of 0.34 E-score. For CCCATTGA, the binding signal was -0.11 E-score. For GCGAAGTA, the binding signal was 0.155 E-score. In the case of GGTCGTAA, the binding signal was 0.0357 E-score. GAAGTAAA was tested, and the binding signal was 0.237 E-score. CCATTTAC gave a binding signal of 0.0848 E-score. In the case of GTAAAGAA, the binding signal was 0.0756 E-score. In the case of AACCTCAC, the binding signal was -0.146 E-score. AGCTACAC was tested, and the binding signal was 0.191 E-score. For ATATAGGA, the binding signal was 0.195 E-score. In the case of CTTTCTAC, the binding signal was 0.444 E-score. CAGTGTAA showed a binding signal of 0.192 E-score. With ATAGTATC the binding signal was 0.321 E-score. For CTTGTATA, the binding signal was 0.219 E-score. With ATACGGTA the binding signal was 0.348 E-score. AGGTAATC was tested, and the binding signal was -0.0361 E-score. ACGAGTTG gave a binding signal of 0.149 E-score. TAACTATA gave a binding signal of 0.341 E-score. ATAGTTAA gave a binding signal of 0.329 E-score. In the case of GAAATCTC, the binding signal was 0.209 E-score. CGGTAGTC was tested, and the binding signal was 0.173 E-score. For ATATTATG, the binding signal was 0.111 E-score. Work on CGTAGATC yielded a binding signal of 0.21 E-score. Sequence CTTTACGA has a binding signal of 0.0116 E-score. AATTTCTA was tested, and the binding signal was 0.344 E-score. ATATAGAT was tested, and the binding signal was 0.416 E-score. In the case of AAAACTAG, the binding signal was 0.334 E-score. ATAAATAG gave a binding signal of 0.322 E-score. Work on CAACAGTA yielded a binding signal of 0.316 E-score. Sequence AATATCTG has a binding signal of 0.268 E-score. For AGCGAGCA, the binding signal was -0.18 E-score. For ACGAGTAG, the binding signal was -0.0634 E-score. CTAGGAAC gave a binding signal of -0.0546 E-score. AATATACC gave a binding signal of 0.394 E-score. With GTAAACGA the binding signal was -0.0497 E-score. Sequence CTCTATCA has a binding signal of -0.0321 E-score. In the case of ATACAAAT, the binding signal was 0.32 E-score. In the case of ACCTATGA, the binding signal was 0.118 E-score. With GTTATGTA the binding signal was 0.269 E-score. GTTATAGA was tested, and the binding signal was 0.11 E-score. CTCCGAAA showed a binding signal of -0.0499 E-score. AGTGATAG was tested, and the binding signal was 0.377 E-score. With TCTAGTCA the binding signal was 0.183 E-score. CTGATATA was tested, and the binding signal was 0.204 E-score. With ATGCTATA the binding signal was 0.339 E-score. CTACCTAG gave a binding signal of 0.235 E-score. ACTACTAA gave a binding signal of 0.386 E-score. In the case of CATTATAG, the binding signal was 0.255 E-score. AGTTCCAT was tested, and the binding signal was 0.0525 E-score. AACTAGTG showed a binding signal of 0.39 E-score. ATGATAGA gave a binding signal of 0.342 E-score. CGTATATC was tested, and the binding signal was 0.196 E-score. Work on CAACTACC yielded a binding signal of 0.303 E-score. Sequence AAAAACTC has a binding signal of 0.0197 E-score. Work on CCTCTTAC yielded a binding signal of -0.169 E-score. CTCGCTAA was tested, and the binding signal was -0.0951 E-score. AAACTCCA was tested, and the binding signal was -0.0432 E-score. With TATACATA the binding signal was 0.37 E-score. In the case of GATCTATA, the binding signal was 0.307 E-score. For CAATAATG, the binding signal was 0.0655 E-score. Sequence AATACATG has a binding signal of 0.108 E-score. With AGTAATAC the binding signal was 0.26 E-score. In the case of GATTTACA, the binding signal was 0.345 E-score. With CGGTATAA the binding signal was 0.28 E-score. For AGTAATTC, the binding signal was 0.29 E-score. Work on GGTAGCTA yielded a binding signal of 0.341 E-score. Work on ACCTCCAA yielded a binding signal of -0.0283 E-score. AGATATAC was tested, and the binding signal was 0.238 E-score. ACAGTTAC was tested, and the binding signal was 0.278 E-score. In the case of ACGAACTG, the binding signal was 0.0336 E-score. Sequence CTTGTCTC has a binding signal of 0.0221 E-score. GGAGGTGA showed a binding signal of -0.124 E-score. ACTACCAG showed a binding signal of 0.238 E-score. For ATATTTAC, the binding signal was 0.379 E-score. Sequence AATATAAA has a binding signal of 0.266 E-score. GTACCATA was tested, and the binding signal was 0.339 E-score. With GAGCTATA the binding signal was 0.145 E-score. For AGTGTTAG, the binding signal was 0.118 E-score. For AATAAATC, the binding signal was 0.233 E-score. Sequence CTATAGAG has a binding signal of 0.0607 E-score. For CGTGGAGA, the binding signal was 0.119 E-score. AGAGCTTA gave a binding signal of -0.044 E-score. Work on ATAATTAG yielded a binding signal of 0.317 E-score. Work on ACTGGCGG yielded a binding signal of -0.0567 E-score. For AATCTATA, the binding signal was 0.384 E-score. For AAGCAAAA, the binding signal was 0.0376 E-score. With CCAGACGG the binding signal was -0.108 E-score. GGAGCAAC gave a binding signal of -0.104 E-score. CATACCGC was tested, and the binding signal was -0.0931 E-score. In the case of ATTATATG, the binding signal was 0.269 E-score. In the case of AATAGATT, the binding signal was 0.388 E-score. In the case of ACCTAAAA, the binding signal was 0.306 E-score. In the case of ATAGCTAT, the binding signal was 0.373 E-score. Sequence CAATTACA has a binding signal of 0.189 E-score. With ACTAGTTA the binding signal was 0.44 E-score. Work on ATTTAGGC yielded a binding signal of -0.0308 E-score. Sequence CACTGCTA has a binding signal of 0.106 E-score. GGCTCTAA showed a binding signal of 0.0778 E-score. In the case of AGAAACTA, the binding signal was 0.412 E-score. ATATGTAC was tested, and the binding signal was 0.345 E-score. With ATAGTATG the binding signal was 0.359 E-score. CGAAGCAA was tested, and the binding signal was -0.114 E-score. Work on CAAAAAGA yielded a binding signal of -0.0731 E-score. For CGCTATCA, the binding signal was 0.0965 E-score. With ACGCGAAA the binding signal was -0.0244 E-score. For GTAAACTA, the binding signal was 0.351 E-score. Work on CTGTAGAA yielded a binding signal of 0.345 E-score.
